In PubChem BioAssay AID504850 (National Center for Advancing Translational Sciences (NCATS), 2011):
About 1,200 (52%) of roughly 2,300 compounds were called active. About 34% were inconclusive and are not listed. The call rests on the fitted dose curve; in most records, active means well fitted inhibition curve with a large enough effect; inconclusive means small, poorly fitted or top-dose-only effect, or effect the other way; inactive means no such curve, though single readings can be large or run the other way. So high a share suggests a set chosen from earlier hits. Some of the results follow.

Assay: Confirmation screen for delayed death inhibitors of the malarial parasite plastid, 48 hour incubation; further: nearly all actives have a fitted effect of over 65% in size
Settings: P. falciparum-infected erythrocytes, luciferase growth; series mostly up to 28.7 µM
Outline: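 Erythrocytes infected with luciferase-expressing P. falciparum (2% hematocrit, 0.1% parasitemia) incubated with compounds 48 hours at 37 C, 5% CO2, in RPMI/Albumax. Growth inhibition scored as reduced luminescence after detection reagent.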
Potency means the concentration at half of the fitted maximal effect.

Row | SMILES | Potency
1 | Cc1ccc(C(=O)NCCn2ccc3ccccc32)cc1[N+](=O)[O-] | inactive
2 | O=S(=O)(c1ccc(OCC(O)CN2CCN(c3ccc(F)cc3)CC2)cc1)N1CCOCC1 (stereo not drawn) | 11.2 µM (active)
3 | CN(Cc1c(C(=O)N/N=C/c2cccc(O)c2)nnn1-c1nonc1N)c1ccccc1 | inactive
4 | C[N+]1(CCCCSc2ccc(O)cc2)CCCCC1 | 7.08 µM (active)
5 | COc1ccc(CN2CCC(Oc3ccc(C(=O)NCc4ccccn4)cc3)CC2)c(F)c1 | 12.6 µM (active)
6 | COc1ccc(CCn2c(C(C)C)nc3c(c(=O)c4ccccc4n3C)c2=O)cc1 | 11.2 µM (active)
7 | O=C(Nc1ccc(N2CCN(C(=O)c3ccccc3)CC2)cc1)c1ccc([N+](=O)[O-])o1 | 5.01 µM (active)
8 | COc1ccc(C(=O)N2CCN(S(=O)(=O)c3ccc(C)cc3C)CC2)cc1OC | 12.6 µM (active)
9 | CCn1c2ccccc2c2c3ncc4cccn4c3ccc21 | 14.1 µM (active)
10 | COc1ccc2c(C)c(CCC(=O)NC3CC3)c(=O)oc2c1C | 3.98 µM (active)
11 | Oc1ccc(-c2n[nH]c(=S)n2-c2ccc3c(c2)OCCO3)c(O)c1 | 0.708 µM (active)
12 | C=CCNC(=O)c1onc(CSc2cc(C)cc(C)c2)c1C(=O)O | inactive
13 | O=S(=O)(Nc1cccc2ncccc12)c1cccs1 | 4.47 µM (active)
14 | Cc1cc(C)n2nc(SCC(=O)N3CCN(c4ccc(F)cc4)CC3)nc2n1 | 12.6 µM (active)
15 | O=C(NC1CCCC1)c1ccc([N+](=O)[O-])s1 | 14.1 µM (active)
16 | CC1(C)CC(=O)c2sc(NC(=O)CCS(=O)(=O)c3ccccc3)nc2C1 | inactive
17 | O=C(/C=C/c1ccc(Cl)c(Cl)c1)NCCCn1ccnc1 | 15.8 µM (active)
18 | CCOC(=O)c1c(S(=O)(=O)NCC(=O)Nc2cccc(C)c2C)c(C)n(C)c1C | inactive
19 | O=C1/C(=C/c2ccc(Cl)cc2)SC(=S)N1CCC(=O)N1CCCCC1CCO (stereo not drawn) | 15.8 µM (active)
20 | O=C(CN1CCCCC1)N/N=C/c1ccc(Cl)cc1 | inactive
21 | CC(Oc1cccc(Cl)c1)C(=O)Nc1cc(S(=O)(=O)N2CCOCC2)ccc1N1CCCCC1 (stereo not drawn) | 5.01 µM (active)
22 | CCN1C(=O)c2ccccc2Sc2ccc(C(=O)NCCCN3CCCCC3)cc21 | 12.6 µM (active)

Row | SMILES | Potency
23 | COc1ccc(C(=O)NCC(=O)N/N=C(C)\C=C\c2ccccc2)cc1OC | inactive
24 | Cn1nnnc1Sc1ncnc2scc(-c3cccs3)c12 | 12.6 µM (active)
25 | N#Cc1cc(S(=O)(=O)c2ccccc2)c(N)[nH]c1=O | inactive
26 | CCOC(=O)Cn1c(S(=O)(=O)Cc2cccc(F)c2)nc(-c2ccccc2)c1-c1ccccc1 | 11.2 µM (active)
27 | Cn1cc([N+](=O)[O-])c(C(=O)Nc2ccc(C3CCCCC3)cc2)n1 | inactive
28 | O=C(CC1Sc2ccccc2NC1=O)OCc1cc(=O)oc2cc(O)ccc12 (stereo not drawn) | 11.2 µM (active)
29 | N#C/C(=C\c1ccccn1)c1ccccn1 | 11.2 µM (active)
30 | Oc1ccc(Cl)cc1CNc1cnc2ccccc2c1 | 12.6 µM (active)
31 | CCCN1CCc2c(sc3nc(SCC)n(-c4ccccc4)c(=O)c23)C1 | 1.78 µM (active)
32 | c1ccc2c(c1)Nc1cc3ccccc3cc1S2 | 5.01 µM (active)
33 | Cc1cc(OCC(=O)N[C@@H](CSCc2ccccc2)C(=O)O)c2c(C)c(C)c(=O)oc2c1 | 14.1 µM (active)
34 | O[C@@H](c1cc(C(F)(F)F)nc2c(C(F)(F)F)cccc12)[C@H]1CCCCN1 | 0.178 µM (active)
35 | CC(=O)OC[C@H]1O[C@@H](n2ncc(=O)[nH]c2=O)[C@H](OC(C)=O)[C@@H]1OC(C)=O | inactive
36 | COc1cc(/C=N/NC(=S)Nc2cccc(S(=O)(=O)N(C)C)c2)cc(OC)c1O | inactive
37 | Cc1nnsc1C(=O)Nc1ccccc1 | inactive
38 | CCC[C@H]1C[C@H](C(=O)N[C@@H]([C@H]2O[C@@H](SC)[C@@H](O)[C@@H](O)[C@@H]2O)[C@H](C)Cl)N(C)C1 | 0.631 µM (active)
39 | O=C(CCN1C(=O)/C(=C/c2ccccc2Cl)SC1=S)N1CCOCC1 | 15.8 µM (active)
40 | Cc1cc(Cl)cc(C)c1OCCn1ccnc1 | 12.6 µM (active)
41 | COc1ccccc1CNC(=O)c1ccc2c(=O)n3c(nc2c1)CCCCC3 | 11.2 µM (active)
42 | CCOc1ccc2c(c1)OC(c1ccccc1)(C(F)(F)F)NC2=O (stereo not drawn) | 2 µM (active)
43 | Cc1ccc(C(=O)NCC(=O)NCCCc2ccccc2)s1 | inactive
44 | O=C(/C=C/c1cccnc1)/C=C/c1cccnc1 | 4.47 µM (active)

Row | SMILES | Potency
45 | Brc1ccc(/C=N/Nc2ncnc3c2cnn3Cc2ccccc2)cc1 | 3.98 µM (active)
46 | CCOc1ccccc1CNC(=O)CN1C(=O)CSc2ccc(S(=O)(=O)N3CCOCC3)cc21 | 10 µM (active)
47 | CC1(C)CC(=O)C=C(NC2=CC3OC(c4ccccc4)OCC3OC2=O)C1 (stereo not drawn) | inactive
48 | Cc1ccc(C2C3=C(CC(C)(C)CC3=O)N=C3c4ccccc4C(=O)C32)cc1 (stereo not drawn) | 8.91 µM (active)
49 | COc1cc(/C=C/C(=O)NC(=O)c2ccccc2O)ccc1OC(C)=O | 10 µM (active)
50 | Cc1ccc(S(=O)(=O)Nc2cc(=O)[nH]c(SCc3ccc(Cl)cc3)n2)cc1 | 11.2 µM (active)
51 | C=CCN(CC=C)C(=O)C1CCN(S(=O)(=O)c2ccc(N3CCCC3=O)cc2)CC1 | 14.1 µM (active)
52 | Cc1oc2c(c1C(=O)N1CCOCC1)C(=O)c1ccccc1C2=O | 2 µM (active)
53 | CCC(C)[C@H](NC(=O)[C@H](Cc1ccccc1)n1c(=O)[nH]c2ccccc2c1=O)C(=O)NCC1CCC(C(=O)O)CC1 (stereo partly drawn) | 12.6 µM (active)
54 | O=C1/C(=C/c2ccccc2F)SC(=S)N1CC(=O)N1CCCCC1c1cccnc1 (stereo not drawn) | 14.1 µM (active)
55 | O=C(CSc1nc2ccccc2c(=O)n1Cc1ccc(C(=O)NC2CC2)cc1)NCc1ccco1 | 14.1 µM (active)
56 | OC1(c2cccs2)CN(c2ccc(Br)cc2)C2=[N+]1CCCS2 (stereo not drawn) | 12.6 µM (active)
57 | CCCC(=O)N1CCN(c2ccc(NC(=O)c3ccc([N+](=O)[O-])o3)cc2Cl)CC1 | 11.2 µM (active)
58 | CCc1ccc(Nc2n[n+](-c3ccccc3)c(-c3cccc(Cl)c3Cl)s2)cc1 | 3.16 µM (active)
59 | Cc1[nH]c(=O)[nH]c(=O)c1S(=O)(=O)N1CCCC(C(=O)N2CCN(c3cccc(C(F)(F)F)c3)CC2)C1 (stereo not drawn) | 12.6 µM (active)
60 | CCOc1ccccc1Nc1nnc(SC(C)C(=O)Nc2nc(-c3ccccc3)cs2)s1 (stereo not drawn) | 14.1 µM (active)
61 | Cc1ccc(Nc2cc(C)c3ccc(O)cc3n2)cc1C | 0.224 µM (active)
62 | COc1ccc(Cl)cc1NC(=O)C(=O)NCc1ccncc1 | inactive
63 | COc1ccccc1N1CCN(C(=O)c2noc(C(C)C)c2[N+](=O)[O-])CC1 | 10 µM (active)
64 | Cc1noc(/C=C/c2nn(C)cc2Cl)c1[N+](=O)[O-] | 12.6 µM (active)
65 | CN(Cc1cccc(Cl)c1Cl)C(=O)c1ccc(NC(=O)CC#N)cc1 | 3.98 µM (active)
66 | CCO[C@H]1OC(C(=O)N2CCN(Cc3ccccc3)CC2)=C[C@@H](c2ccc(C(F)(F)F)cc2)[C@@H]1CCCO | 4.47 µM (active)

Row | SMILES | Potency
67 | O=C(Nc1ccccc1)C1=C[C@@H](C2CCCCC2)C[C@@H](OCc2ccc(CO)cc2)O1 | 11.2 µM (active)
68 | COc1ccccc1NC(=O)c1oc2ccccc2c1NC(=O)C1CC1 | 8.91 µM (active)
69 | COCCn1c(SCC(=O)Nc2ncc(Cl)c(C)c2Cl)nc2ccccc21 | inactive
70 | CN(C)S(=O)(=O)N1CCN(c2ccnc3cc(Cl)ccc23)CC1 | 12.6 µM (active)
71 | O=C(c1ccc(Br)o1)N1CCN(c2ccc3nnc(-c4ccccc4)n3n2)CC1 | 12.6 µM (active)
72 | O=C(COC(=O)c1ccc(F)c(S(=O)(=O)N2CCOCC2)c1)Nc1ccc2[nH]c(=O)[nH]c2c1 | inactive
73 | O=C(CNC(=O)c1cccc(S(=O)(=O)N2CCc3ccccc32)c1)Nc1ccc(F)c(F)c1F | 12.6 µM (active)
74 | COc1ccc(C(=O)NC2CC2)cc1OC1CCN(C/C=C/c2ccccc2)CC1 | 8.91 µM (active)
75 | O=c1cc(CSc2ccc(Cl)cc2)nc(-c2ccccn2)[nH]1 | 5.01 µM (active)
76 | O=C1c2ccccc2C(=Nc2ccccc2)C1c1cccc(Br)c1 (stereo not drawn) | 3.98 µM (active)
77 | CC(C)NC(=S)N/N=C/c1sc(N2CCCCC2)nc1-c1cccs1 | 6.31 µM (active)
78 | CCNc1ccc(Br)cc(C(=O)/C=C/c2c(Cl)cccc2Cl)c1=O | 10 µM (active)
79 | CCN(CC(=O)Nc1c(F)cccc1F)C(=O)c1ccc(S(=O)(=O)NCc2ccco2)cc1 | inactive
80 | COc1cc(-c2ccc(Nc3ccccc3C(=O)O)c(OC)c2)ccc1Nc1ccccc1C(=O)O | 12.6 µM (active)
81 | Cc1cc(C)c(C(=O)/C=C/c2cccc3ccccc23)c(=O)[nH]1 | 8.91 µM (active)
82 | CCc1ccccc1Nc1nc(N)nc(COC(=O)CCNS(=O)(=O)c2ccccc2)n1 | 12.6 µM (active)
83 | O=S(=O)(NCC(O)c1ccccc1)c1cc(Cl)sc1Cl (stereo not drawn) | inactive
84 | CCOC(=O)c1c(NC(=S)N2CCCCC2)sc2c1CCN(C(=O)OCC)C2 | 5.62 µM (active)
85 | Cc1ccc(-c2cc(C(=O)N/N=C/c3ccoc3)c3ccccc3n2)cc1 | 12.6 µM (active)
86 | Cc1ccc(NC(=O)CSc2nc3ccccc3c(=O)n2CCCN2CCCCC2)cc1Cl | 7.94 µM (active)
87 | CCCCN(CCCNC(=O)c1ccc(CS(=O)(=O)c2ccc(OC)cc2)o1)Cc1ccccc1 | 12.6 µM (active)
88 | O=C(CSc1c2c(nc3ccc(Cl)cc13)CCCC2)NCCCN1CCOCC1 | 12.6 µM (active)
